Test results published in PubChem BioAssay (EPA / NIEHS).
“And” between values parts separate entries of the source, which are not always exact repeats. Identical values can stand only once. Some compounds were tested as several samples or in several runs, with calls that do not always agree. The source made the active and inactive calls. How the source made its calls: active means hit-call score of the fitted dose curve at least 0.9, where 1 is the maximum; inactive means score below 0.9.

Read-out: Matrix Metallopeptidase 9 (MMP9), MMP9 (gene 4318)
Assay: BSK_BE3C_MMP9: BioMAP Diversity Plus: BE3C Assay for Matrix Metallopeptidase 9 (MMP9) Biomarker Activity (AID 2284283)
Conditions: primary human bronchial epithelial cells
Summary of the method: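 Human primary bronchial epithelial cells exposed 24 h to compound. MMP9 quantified by ELISA. SRB total-protein staining of parallel cultures assesses cytotoxicity. Positive-direction fit relative to DMSO.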

`O=C(O)C(F)(F)C(F)(F)C(F)(F)C(F)(F)C(F)(F)C(F)(F)C(F)F` was tested. Which outcome did it give?
Its outcome is “inactive”.

How did the AC50 turn out when `C=CC(=O)OCC(F)(F)C(F)(F)C(F)(F)COC(=O)C=C` was run?
The AC50 was 8.23 µM (active) and 8.72 µM (active).

`COC(F)(C(F)F)C(F)(F)F` (centres undefined) was tested. Which outcome did it give?
Its outcome is “inactive”.

For `O=S(=O)(O)CCC(F)(F)C(F)(F)C(F)(F)C(F)(F)F`, which outcome is on record?
The outcome was “inactive”.

`NC(=O)C(F)(F)C(F)(F)C(F)(F)C(F)F` was tested. Which outcome did it give?
The outcome was “inactive”.

For `CCN=C1C=CC(=C(c2ccc(N(CC)CC)cc2)c2ccc(N(CC)CC)cc2)c2ccccc21`, which AC50 is on record?
Its AC50 is 1.07 µM (active) and 490 nM (active).

For `OCCCC(F)(F)C(F)(F)C(F)(F)C(F)(F)C(F)(F)C(F)(F)C(F)(F)C(F)(F)F`, which AC50 is on record?
Its AC50 is 50 µM (active) and 48.2 µM (active).

For `FC(F)(F)C(F)(F)C(F)(F)C(F)(F)C(F)(F)C(F)(F)CC[Si](Cl)(Cl)Cl`, which outcome is on record?
Its outcome is “inactive”.

How did the outcome turn out when `OCC(O)CC(F)(F)C(F)(F)C(F)(F)C(F)(F)F` (centres undefined) was run?
The outcome was “inactive”.

`OCC(F)(F)C(F)(F)C(F)(F)C(F)(F)C(F)(F)C(F)(F)C(F)(F)C(F)(F)CO` was tested. Which AC50 did it give?
Its AC50 is 34.8 µM (active) and 22.1 µM (active).

`C=CC(=O)OCCC(F)(F)C(F)(F)C(F)(F)C(F)(F)F` was tested. Which outcome did it give?
Its outcome is “inactive”.

`FC(F)(F)C(F)(F)C(F)(F)CC1CO1` (centres undefined) was tested. Which outcome did it give?
Its outcome is “inactive”.

With `NC(=O)C(F)(F)C(F)(F)C(F)(F)C(F)(F)C(F)(F)C(F)(F)C(F)(F)F` as the compound, how does the outcome read?
The outcome was “inactive”.

With `NC(=O)C(F)(F)C(F)(F)C(F)(F)C(F)(F)C(N)=O` as the compound, how does the outcome read?
Its outcome is “inactive”.

`O=C(O)CCC(F)(F)C(F)(F)C(F)(F)C(F)(F)C(F)(F)C(F)(F)C(F)(F)F` was tested. Which outcome did it give?
Its outcome is “inactive”.

`OCC(F)(F)C(F)(F)C(F)(F)CO` was tested. Which outcome did it give?
The outcome was “inactive”.

Which outcome does the source give for `NC(=O)C(F)(F)C(F)(F)C(F)(F)F` here?
The outcome was “inactive”.

Which outcome does the source give for `CN(C(=O)C(F)(F)C(F)(F)C(F)(F)F)[Si](C)(C)C` here?
Its outcome is “inactive”.

With `C[Si](Cl)(Cl)CCC(F)(F)C(F)(F)C(F)(F)C(F)(F)C(F)(F)C(F)(F)F` as the compound, how does the outcome read?
The outcome was “inactive”.

For `O=C(O)C(F)(F)C(F)(F)C(F)(F)OC(F)(F)F`, which outcome is on record?
The outcome was “inactive”.

`NCC(F)(F)C(F)(F)C(F)(F)C(F)(F)C(F)(F)C(F)(F)C(F)(F)C(F)(F)F` was tested. Which outcome did it give?
The outcome was “inactive”.

How did the outcome turn out when `CCOC(=O)CC(=O)C(F)(F)C(F)(F)F` was run?
Its outcome is “inactive”.

What does the source list for `O=S(=O)(OCC(F)(F)F)C(F)(F)C(F)(F)C(F)(F)C(F)(F)F`?
AC50: 6.24 µM (active); outcome: inactive
